Measured values published in PubChem BioAssay (NCI).
The panel holds about 83,000 compounds, 20% with a hit somewhere; the sample as a whole holds those more often.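 Method: cells in 96-well plates; compound added at one concentration; 48 h incubation; percent growth measured; values under 10 scored active.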 Active and inactive are the calls of the source.

Legend:
Assay in all cases: NCI-60 one-dose screen, 48 h (100 = growth as untreated, 0 = no growth, -100 = all killed)
Conditions in all cases: 10 µM unless noted
SR leukemia = system: SR leukemia
RPMI-8226 leukemia = system: RPMI-8226 leukemia
OVCAR-8 ovarian = system: OVCAR-8 ovarian
OVCAR-5 ovarian = system: OVCAR-5 ovarian
OVCAR-4 ovarian = system: OVCAR-4 ovarian
SK-OV-3 ovarian = system: SK-OV-3 ovarian
IGROV1 ovarian = system: IGROV1 ovarian
OVCAR-3 ovarian = system: OVCAR-3 ovarian
HS 578T breast = system: HS 578T breast
NCI/ADR-RES ovarian = system: NCI/ADR-RES ovarian

Measured: growth

N#Cc1ccc(O)c(C2=NCC(c3cccc(Oc4ccccc4)c3)O2)c1 (stereo not given)
active: SK-OV-3 ovarian -1.44% | NCI/ADR-RES ovarian 2.42%
inactive: SR leukemia 19.7% | RPMI-8226 leukemia 28.1% | OVCAR-8 ovarian 12.9% | OVCAR-5 ovarian 55.5% | OVCAR-4 ovarian 18.3% | IGROV1 ovarian 19.2% | OVCAR-3 ovarian 27.3% | HS 578T breast 52.6%

C=C(C)[C@@H]1CC[C@]2(C(=O)N3CCOCC3)CC[C@]3(C)[C@H](CC[C@@H]4[C@@]5(C)C/C(=C/c6ccncc6)C(=O)C(C)(C)[C@@H]5CC[C@]43C)[C@@H]12
inactive: SR leukemia 34.7% | OVCAR-8 ovarian 55.6% | OVCAR-5 ovarian 93.3% | OVCAR-4 ovarian 49.4% | SK-OV-3 ovarian 73.9% | IGROV1 ovarian 71.1% | OVCAR-3 ovarian 52.4% | HS 578T breast 74.5% | NCI/ADR-RES ovarian 72.3%
active: RPMI-8226 leukemia 4.12%

NNc1nc(-c2cccnc2)nc2c1sc(=S)n2-c1ccccc1
inactive: SR leukemia 88.3% | RPMI-8226 leukemia 106% | OVCAR-8 ovarian 92.8% | OVCAR-5 ovarian 102% | OVCAR-4 ovarian 100% | SK-OV-3 ovarian 79.6% | IGROV1 ovarian 97.9% | OVCAR-3 ovarian 93.1% | HS 578T breast 112% | NCI/ADR-RES ovarian 102%

COc1ccc(OC)c(/C=N/Nc2ncnc3c2c(C)nn3C)c1
inactive: SR leukemia 81.4% | RPMI-8226 leukemia 100% | OVCAR-8 ovarian 109% | OVCAR-5 ovarian 93.2% | OVCAR-4 ovarian 118% | SK-OV-3 ovarian 102% | IGROV1 ovarian 102% | OVCAR-3 ovarian 107% | HS 578T breast 88% | NCI/ADR-RES ovarian 101%

O=C(CN1C(=O)S/C(=C\c2ccccc2)C1=O)Nc1ncc(Cc2ccccc2Cl)s1
inactive: SR leukemia 113% | RPMI-8226 leukemia 103% | OVCAR-8 ovarian 93.3% | OVCAR-5 ovarian 103% | OVCAR-4 ovarian 89.6% | SK-OV-3 ovarian 102% | IGROV1 ovarian 94.6% | OVCAR-3 ovarian 109% | HS 578T breast 102% | NCI/ADR-RES ovarian 96.2%

O=C(Nc1nc2ccc(C(=O)N3CCN(/C=C/c4ccccc4)CC3)cc2s1)c1ccc(NCCc2ccccc2)c([N+](=O)[O-])c1
active: SR leukemia -13.7%
inactive: RPMI-8226 leukemia 18.5% | OVCAR-8 ovarian 68.4% | OVCAR-5 ovarian 83.6% | OVCAR-4 ovarian 42.9% | SK-OV-3 ovarian 62.9% | IGROV1 ovarian 64.3% | OVCAR-3 ovarian 59.3% | HS 578T breast 69% | NCI/ADR-RES ovarian 70.2%

O=S(=O)(c1ccccc1)n1cc2c(c1)-c1nc(Nc3ncccn3)sc1CC2
active: OVCAR-4 ovarian -27.9%
inactive: SR leukemia 74.6% | RPMI-8226 leukemia 71.3% | OVCAR-8 ovarian 65% | OVCAR-5 ovarian 95.8% | SK-OV-3 ovarian 66% | IGROV1 ovarian 70.4% | OVCAR-3 ovarian 40.3% | HS 578T breast 22.4% | NCI/ADR-RES ovarian 53%

NC(=O)c1cc(I)ccc1NC(=O)/C=C/c1ccccc1
active: SR leukemia 1.87% | RPMI-8226 leukemia -5.89% | IGROV1 ovarian -52.7% | OVCAR-3 ovarian -63.3% | HS 578T breast -12.8% | NCI/ADR-RES ovarian -37.1%
inactive: OVCAR-8 ovarian 31% | OVCAR-5 ovarian 42.4% | OVCAR-4 ovarian 44.6% | SK-OV-3 ovarian 69.8%

CC(C)c1ccc(C(=O)Nc2nc3ccc(O)c(CN(C)C)c3s2)cc1
inactive: SR leukemia 32.9% | RPMI-8226 leukemia 70.1% | OVCAR-8 ovarian 82.8% | OVCAR-5 ovarian 70.1% | OVCAR-4 ovarian 74.4% | SK-OV-3 ovarian 90.8% | IGROV1 ovarian 80.7% | OVCAR-3 ovarian 91.3% | HS 578T breast 86.8% | NCI/ADR-RES ovarian 87.8%

COc1ccc(C(O)c2cc3c(N)c(C(=O)Nc4cccc(Br)c4)sc3nc2C)cc1 (stereo not given)
inactive: RPMI-8226 leukemia 10.9% | OVCAR-8 ovarian 13.1% | OVCAR-5 ovarian 11.2% | OVCAR-4 ovarian 39.7% | SK-OV-3 ovarian 17.9% | IGROV1 ovarian 11.4% | NCI/ADR-RES ovarian 13.1%
active: SR leukemia 8.67% | OVCAR-3 ovarian 3.84% | HS 578T breast -6%

Nc1cc(C(=O)NC[C@H]2CN(c3ccc(N4CCC(C(=O)O)CC4)cc3)C(=O)O2)ccc1Cl
inactive: SR leukemia 95.4% | RPMI-8226 leukemia 100% | OVCAR-8 ovarian 103% | OVCAR-5 ovarian 96.1% | OVCAR-4 ovarian 107% | SK-OV-3 ovarian 113% | IGROV1 ovarian 103% | OVCAR-3 ovarian 114% | HS 578T breast 107% | NCI/ADR-RES ovarian 103%

CCOC(=O)C#Cc1c(C(=O)OCC)nnn1Cc1ccc([N+](=O)[O-])cc1
inactive: RPMI-8226 leukemia 11.4% | OVCAR-8 ovarian 63.3% | OVCAR-5 ovarian 97.3% | OVCAR-4 ovarian 51.2% | SK-OV-3 ovarian 105% | IGROV1 ovarian 89.6% | HS 578T breast 91.2% | NCI/ADR-RES ovarian 96.3%
active: SR leukemia -10.7% | OVCAR-3 ovarian 7.55%

Nc1ncnc2c1c(-c1cccc(Cl)c1)nn2CC(=O)N1CCOCC1
inactive: SR leukemia 116% | RPMI-8226 leukemia 108% | OVCAR-8 ovarian 102% | OVCAR-5 ovarian 101% | OVCAR-4 ovarian 96.6% | SK-OV-3 ovarian 109% | IGROV1 ovarian 99.2% | OVCAR-3 ovarian 106% | HS 578T breast 103% | NCI/ADR-RES ovarian 103%

O=[N+]([O-])c1ccc(O)cc1Br
inactive: SR leukemia 99.1% | RPMI-8226 leukemia 91.4% | OVCAR-8 ovarian 100% | OVCAR-5 ovarian 94% | OVCAR-4 ovarian 89.3% | SK-OV-3 ovarian 101% | IGROV1 ovarian 101% | OVCAR-3 ovarian 106% | HS 578T breast 98.4% | NCI/ADR-RES ovarian 98.9%

Cc1cccc(CNc2c3ccccc3nc3ccccc23)c1
active: SR leukemia -2.88% | RPMI-8226 leukemia -20.4%
inactive: OVCAR-8 ovarian 20.3% | OVCAR-5 ovarian 35.8% | OVCAR-4 ovarian 27.9% | SK-OV-3 ovarian 45.3% | IGROV1 ovarian 19.5% | OVCAR-3 ovarian 30.8% | HS 578T breast 30.3% | NCI/ADR-RES ovarian 25.7%

COC12C=C/C(=C(/C(=O)OCc3ccncn3)C(=O)CCCCCCCCC3(OC)C=C/C(=C(/C(=O)OCc4ccncn4)C(=O)CCCCCCCC1)O3)O2
active: SR leukemia -15.6% | RPMI-8226 leukemia -22.3% | OVCAR-5 ovarian -2.72% | IGROV1 ovarian -27.1% | OVCAR-3 ovarian -52.4% | NCI/ADR-RES ovarian 7.59%
inactive: OVCAR-8 ovarian 17.2% | OVCAR-4 ovarian 12.2% | SK-OV-3 ovarian 52.8% | HS 578T breast 38%

Cc1cn(-c2cc(NC(=O)c3cncc(C#Cc4cnc(N)c5ncccc45)c3)cc(C(F)(F)F)c2)cn1
inactive: SR leukemia 62.7% | RPMI-8226 leukemia 50.9% | OVCAR-8 ovarian 64.5% | OVCAR-5 ovarian 60.3% | OVCAR-4 ovarian 76.3% | SK-OV-3 ovarian 106% | IGROV1 ovarian 62.3% | OVCAR-3 ovarian 92.1% | HS 578T breast 60.1% | NCI/ADR-RES ovarian 86.9%

COc1c(B(O)O)cccc1-c1nc2c(F)cc3[nH]ncc3c2c2c1CCCC2
inactive: OVCAR-8 ovarian 15.1% | SK-OV-3 ovarian 18.2% | NCI/ADR-RES ovarian 17.7%
active: SR leukemia 1.26% | RPMI-8226 leukemia -11.7% | OVCAR-5 ovarian 7.97% | OVCAR-4 ovarian 6.02% | IGROV1 ovarian 7.11% | OVCAR-3 ovarian -0.0178% | HS 578T breast 5.7%

CCOCCNC1=C(Cl)C(=O)c2ccccc2C1=O
inactive: SR leukemia 89.3% | RPMI-8226 leukemia 90.4% | OVCAR-8 ovarian 106% | OVCAR-5 ovarian 120% | OVCAR-4 ovarian 107% | SK-OV-3 ovarian 108% | IGROV1 ovarian 112% | OVCAR-3 ovarian 101% | HS 578T breast 91.9% | NCI/ADR-RES ovarian 103%

Cn1ccnc1C(=O)/C=C/c1ccc(C(=O)Nc2ccc(Cl)cc2)cc1
active: SR leukemia -8.67% | RPMI-8226 leukemia -8.46% | IGROV1 ovarian -22.4% | OVCAR-3 ovarian -12.8% | NCI/ADR-RES ovarian 5.79%
inactive: OVCAR-8 ovarian 14.3% | OVCAR-5 ovarian 12.6% | OVCAR-4 ovarian 18.1% | SK-OV-3 ovarian 42.2% | HS 578T breast 18.4%

COc1ccc(CNc2c3ccccc3nc3ccccc23)cc1
inactive: RPMI-8226 leukemia 15.8% | OVCAR-8 ovarian 27.7% | OVCAR-5 ovarian 46.4% | OVCAR-4 ovarian 40.3% | SK-OV-3 ovarian 53.8% | IGROV1 ovarian 27.2% | OVCAR-3 ovarian 48.1% | HS 578T breast 58% | NCI/ADR-RES ovarian 38.8%
active: SR leukemia 6.96%

CSc1nc2ncc([N+](=O)[O-])c(=O)n2[nH]1
inactive: SR leukemia 107% | RPMI-8226 leukemia 107% | OVCAR-8 ovarian 104% | OVCAR-5 ovarian 106% | OVCAR-4 ovarian 102% | SK-OV-3 ovarian 113% | IGROV1 ovarian 105% | OVCAR-3 ovarian 113% | HS 578T breast 103% | NCI/ADR-RES ovarian 101%

CC1=C([Se]CC(OC(=O)CC[Se]c2ccccc2)C(=O)NC(C)(C)C)C(=O)c2ccccc2C1=O (stereo not given)
active: SR leukemia -27.7% | OVCAR-8 ovarian -82% | OVCAR-5 ovarian -63.1% | OVCAR-4 ovarian -83.6% | SK-OV-3 ovarian -98.3% | IGROV1 ovarian -19.2% | OVCAR-3 ovarian -95.9% | HS 578T breast -19.1% | NCI/ADR-RES ovarian -36.3%
inactive: RPMI-8226 leukemia 14.8%

COc1ccc(F)cc1/C=C/C(=O)/C=C(/C=C/c1cc(F)ccc1OC)OB(F)F
inactive: OVCAR-5 ovarian 48.9% | OVCAR-4 ovarian 28.8% | SK-OV-3 ovarian 97% | IGROV1 ovarian 25% | HS 578T breast 19.9% | NCI/ADR-RES ovarian 19.8%
active: SR leukemia -0.793% | RPMI-8226 leukemia -13.5% | OVCAR-8 ovarian 7.46% | OVCAR-3 ovarian 1.71%

Cc1cc(N2CCCCC2)cc(C)c1-c1csc(NC(=O)c2ccncc2)n1
inactive: SR leukemia 37.7% | RPMI-8226 leukemia 37.5% | OVCAR-8 ovarian 51.2% | OVCAR-5 ovarian 92.6% | OVCAR-4 ovarian 24.2% | SK-OV-3 ovarian 62.6% | IGROV1 ovarian 64.4% | OVCAR-3 ovarian 50.5% | HS 578T breast 75.2% | NCI/ADR-RES ovarian 56.4%

c1ccc2cc(C[n+]3ccn(CCCCCCCCCCn4cc[n+](Cc5ccc6ccccc6c5)c4)c3)ccc2c1
active: SR leukemia -45.2% | RPMI-8226 leukemia 9.87% | SK-OV-3 ovarian -17.1% | IGROV1 ovarian -26.1% | OVCAR-3 ovarian 4.99% | HS 578T breast -1.11%
inactive: OVCAR-8 ovarian 11.1% | OVCAR-5 ovarian 12.8% | OVCAR-4 ovarian 12.5% | NCI/ADR-RES ovarian 99.5%

Nc1n[nH]c2ccc([C@H]3[C@@H]4C5CCC(C5)[C@@H]4c4c(ccc5[nH]ncc45)N3S(=O)(=O)C3CC3)cc12 (stereo not given in full)
inactive: SR leukemia 11.3% | OVCAR-8 ovarian 17.4% | OVCAR-5 ovarian 23.4% | OVCAR-4 ovarian 30.3% | SK-OV-3 ovarian 52.7% | IGROV1 ovarian 18.8% | HS 578T breast 22.7%
active: RPMI-8226 leukemia 4.56% | OVCAR-3 ovarian -38.8% | NCI/ADR-RES ovarian 0.763%
